In PubChem BioAssay (NCI):
Where “and” joins values, the source holds several entries; their conditions need not be identical. Equal values may be shown once. About 79,000 compounds went through this panel and 15% of them were active in at least one assay; those are over-represented in the sample as a whole. Unmarked numbers belong to inactive results. Calls of active or inactive are those of the source. Rule as the data show it: active = growth inhibition above about 70%; inactive = the rest.

Columns and labels:
[1] = NCI Yeast Anticancer Drug Screen. Data for the rad50 strain (AID 155);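 also: 0% = growth of vehicle-only cultures of the same strain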; conditions: S. cerevisiae rad50 strain growth inhibition; at 50.0 µM; active compounds read high
Method in brief: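 Genetically altered yeast (DNA repair pathway); compound treatment; growth inhibition vs vehicle ctrl.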

[2] = NCI Yeast Anticancer Drug Screen. Data for the mec2-1 strain (AID 157); conditions: S. cerevisiae mec2-1 strain, at 50.0 µM, active compounds read high
Method in brief: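 Each compound was tested on mec2-1 yeast, a strain altered in DNA damage repair or cell cycle control. Growth inhibition is reported relative to vehicle.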

[3] = NCI Yeast Anticancer Drug Screen. Data for the sgs1 mgt1 strain (AID 161);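 also: 0% = growth of cultures given vehicle only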; conditions: S. cerevisiae sgs1 mgt1 strain, at 50.0 µM, active compounds read high
Method in brief: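 Inhibition of yeast growth, normalised to vehicle-treated controls, is reported for a strain bearing genetic alterations in DNA damage repair.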

[4] = NCI Yeast Anticancer Drug Screen. Data for the cln2 rad14 strain (AID 165);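 also: 0% = growth equal to vehicle treated cultures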; conditions: S. cerevisiae cln2 rad14 strain, at 50.0 µM, active compounds read high
Method in brief: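 Test compounds were added to cln2 rad14 yeast cultures; inhibition of growth was then determined by comparison with vehicle treatment.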

[5] = NCI Yeast Anticancer Drug Screen. Data for the bub3 strain (AID 167); conditions: S. cerevisiae bub3 mutant strain, at 50.0 µM, active compounds read high
Method in brief: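 Yeast carrying a defined mutation is treated with each compound, and growth is compared with that of vehicle-exposed cells to give inhibition.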

[6] = NCI Yeast Anticancer Drug Screen. Data for the mlh1 rad18 strain (AID 175); conditions: S. cerevisiae mlh1 rad18 strain growth inhibition; at 50.0 µM; active compounds read high
Method in brief: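 Inhibition values reflect reduced growth of mutant yeast versus vehicle-treated controls following compound exposure; the mutations affect DNA damage repair.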

Row | Structure (SMILES) | growth inhibition [1] | growth inhibition [2] | growth inhibition [3] | growth inhibition [4] | growth inhibition [5] | growth inhibition [6]
1 | Cn1c(O)c(N=O)c(=O)n(C)c1=O | 29.4% and 20.9% | 9.85% and -9.05% | -0.6% and 8.4% | 7.75% and -1.1% | -9.85% and -6.3% | -13.7% and 13.4%
2 | CCO[C@@H]1c2cc3c(cc2[C@@H](c2cc(OC)c(O)c(OC)c2)[C@H]2C(=O)OC[C@@H]21)OCO3 | 88.1% (active) | 92.2% (active) | 89% (active) | 85.2% (active) | 88.5% (active) | 87.5% (active)
3 | C#C[C@]1(O)CC[C@H]2[C@@H]3CCC4=C/C(=N/OC(=O)c5cccc6c(=O)c7ccccc7[nH]c56)CCC4[C@H]3CC[C@@]21CC (stereo partly drawn) | -15.8% | -35% | -30.4% | 23.2% | -29.1% | -45.6%
4 | c1ccc2c(c1)CC1OCN3CN(COC4Cc5ccccc5CC43)C1C2 (stereo not drawn) | 0.75% | -4.7% | 1.2% | -5.9% | -1.45% | -7.15%
5 | CC(C)(OOC(C)(C)c1ccccc1)c1ccccc1 | -13.1% | -16% | 4.6% | -40.9% | 6.05% | -8.95%
6 | CN(C)CCN=C(N)N[N+](=O)[O-] | 1.35% | 3.75% | -15.4% | -96.4% | 2.4% | -38%
7 | CC1(C)OP(=O)(O)C=C1[Se]c1ccccc1 | 19.2% | 11.2% | 24.4% | 4.95% | -3.2% | 26.6%
8 | CCCCOc1ccc([As](=O)(O)O)cc1 | -17.4% | -10.2% | 4.3% | -19.2% | 16.1% | 5.65%
9 | CNC(=O)Oc1ccccc1C(N)=O | 10.4% | -1.8% | -14.8% | -46.8% | -4.55% | 7.3%
10 | COc1ccc(C=C2C(=O)N(C)C(=O)N(C)C2=O)cc1 | 4.8% | 2.1% | -13.2% | 22.3% | 28% | 36.5%
11 | N#CC(C#N)c1ccccc1 | 29.1% | 2.6% | 3.5% | -4.05% | 8.75% | 1.2%
12 | Nc1ncnc2c1c(Cl)cn2C1OC(CO)C(O)C1O (stereo not drawn) | 10.1% | 15.2% | 12% | 32.4% | 19.2% | 26.4%
13 | O=C(NCCNC(=O)Nc1ccccc1S(=O)(=O)F)Nc1ccccc1S(=O)(=O)F | -17% | -35.2% | -16.1% | 6.55% | -32.1% | -13%
14 | [F][Sn]([c]1ccc(Cl)cc1)([c]1ccc(Cl)cc1)[c]1ccc(Cl)cc1 | 98.2% (active) | 95.2% (active) | 98.5% (active) | 95.9% (active) | 96.2% (active) | 98.2% (active)
15 | C[N+]1(C)CCN(c2ccccc2)CC1 | 18.9% | -29.6% | -12.5% | 14.2% | -8.9% | -5.35%
16 | O=NN1CCCC1C(=O)O (stereo not drawn) | -10.8% and 0.75% | -16.6% and -11.8% | -14.2% and -12% | 10.1% and 3.9% | 3.45% and 1.65% | -14% and -2.15%
17 | CC(Cl)CN(CC(C)Cl)c1ccc(-c2ccccc2)cc1 (stereo not drawn) | 5.25% | -13.8% | 12.7% | 18% | -5% | -30.9%

Row | Structure (SMILES) | growth inhibition [1] | growth inhibition [2] | growth inhibition [3] | growth inhibition [4] | growth inhibition [5] | growth inhibition [6]
18 | CNc1cc(Cl)c(C#N)c(Cl)c1 | -2.6% | -2.7% | -0.7% | -39.2% | -24.6% | 9.25%
19 | O=C(O)C(F)(F)F.O=C(O)C(F)(F)F.O=C(O)C(F)(F)F.O=C(O)C(F)(F)F.[Rh].[Rh] | 26.8% | 17.1% | 22.1% | 21.2% | 21.4% | 28%
20 | CN(C)c1ccccc1CN1CCCN(Cc2ccccc2N(C)C)C1c1ccc(N(CCCl)CCCl)cc1 | 92.4% (active) | 40.4% | 93.5% (active) | 57.4% | 15.1% | 90.8% (active)
21 | CNCCc1c[nH]c2ccc(O)cc12 | -2.15% | -8.6% | -1.35% | -39.5% | 18.9% | -10.7%
22 | O=C(CCl)Nc1ccccc1Cl | 39% | 9.65% | 25.9% | 18.6% | 55.8% | 45.1%
23 | CC(=O)[O-].Cn1ccnc1CNCc1nccn1C.[Cu+2].[O-][Cl+3]([O-])([O-])[O-] | 18.9% | 3.2% | 3.3% | 18.6% | -1.4% | 5.25%
24 | CCCCCCCN1CCC(C(=O)CC)(c2cccc(O)c2)CC1 | 21.6% | 21.4% | 33.5% | -2.75% | 15.9% | 30.6%
25 | C[CH2][Sn]([CH2]C)([CH2]C(=O)OC)[CH2]C(=O)OC | 3.15% | 14.7% | 15.5% | 11.7% | 14.4% | -9.9%
26 | COc1cc2c[n+](C)c3c4cc5c(cc4ccc3c2cc1OC)OCO5 | -11.7% | -37.5% | -28.1% | -5.75% | -26.3% | -33.6%
27 | O/N=C1\CN2CCC1CC2 | 15.9% | 13.2% | 1.7% | 15.4% | 10.4% | 20.3%
28 | COc1cc[c]([Pb]([c]2ccc(Cl)cc2)([c]2ccc(Cl)cc2)[c]2ccc(OC)cc2)cc1 | -13.4% | -8.95% | -1.1% | -25.7% | -4.25% | 16.2%
29 | CO[C@H]1C=C[C@@]23c4cc5c(cc4CO[C@]2(O)CN(C)[C@H]3C1)OCO5 | -16.2% | -1.35% | -10.8% | -1.35% | 1.8% | -41%
30 | CCN(CC)P1(=O)OP(=O)(N(CC)CC)OP(=O)(N(CC)CC)O1 (stereo not drawn) | -0.5% | 7% | 11.8% | 14.3% | -9.7% | -11.6%
31 | CC1NC1c1ccccc1 (stereo not drawn) | -13.6% | -29.3% | -6.85% | -20.4% | -11.8% | -19.4%
32 | CCCCP(=O)(CCCC)CCCC.CCCCP(=O)(CCCC)CCCC.CCCCP(=O)(CCCC)CCCC.CCCCP(=O)(CCCC)CCCC.[Ce+3].[O-][Cl+3]([O-])([O-])O | 43.9% | 36.3% | 30.6% | 33.9% | 62.1% | 42.4%
33 | O=c1ccc(=O)[nH][nH]1 | 6.25% and 36.3% and -4.05% | 10.2% and 23.1% and -12.5% | 5.6% and 7.25% and -6.05% | 3.85% and 27.6% and -7.1% | 1.65% and 30% and 26.9% | 10.8% and 16.1% and 6.25%
